# Several values for one entry are separate records, joined by “and”; a condition that tells them apart may be missing. Equal values may be shown once. Results filed as inconclusive are left out. Entries that show only a call come without a potency. Activity calls are given as the source filed them. Unless noted, the call rests on the fitted dose curve.
# Experiments:
# [1] = qHTS for Inhibitors of the Functional Ribonucleoprotein Complex (vRNP) of Lassa (LASV) Arenavirus: LASV Primary Screen - GLuc reporter signal (AID 1347082; calls by dose curve; tested in HEK293 reporter line; further: nearly all actives have a fitted effect of over 60% in size; further: potency means the concentration at half of the fitted maximal effect)
# [2] = qHTS for Inhibitors of the Functional Ribonucleoprotein Complex (vRNP) of Lassa (LASV) Arenavirus: Viability assay - alamar blue signal for LASV Primary Screen (AID 1347083; calls by dose curve; tested in HEK293 reporter line; further: nearly all actives have a fitted effect of over 80% in size; further: potency means the concentration at half of the fitted maximal effect)
# [3] = target: Nucleoprotein (Lymphocytic choriomeningitis virus (strain Armstrong)) (UniProt P09992); test: qHTS for Inhibitors of the Functional Ribonucleoprotein Complex (vRNP) of Lymphocytic Choriomeningitis Arenaviruses (LCMV): LCMV Primary Screen - GLuc reporter signal (AID 1347086); further: nearly all actives have a fitted effect of over 70% in size; further: potency means the concentration at half of the fitted maximal effect
# Sequence of Nucleoprotein (Lymphocytic choriomeningitis virus (strain Armstrong)) (P09992 whole entry, looked up): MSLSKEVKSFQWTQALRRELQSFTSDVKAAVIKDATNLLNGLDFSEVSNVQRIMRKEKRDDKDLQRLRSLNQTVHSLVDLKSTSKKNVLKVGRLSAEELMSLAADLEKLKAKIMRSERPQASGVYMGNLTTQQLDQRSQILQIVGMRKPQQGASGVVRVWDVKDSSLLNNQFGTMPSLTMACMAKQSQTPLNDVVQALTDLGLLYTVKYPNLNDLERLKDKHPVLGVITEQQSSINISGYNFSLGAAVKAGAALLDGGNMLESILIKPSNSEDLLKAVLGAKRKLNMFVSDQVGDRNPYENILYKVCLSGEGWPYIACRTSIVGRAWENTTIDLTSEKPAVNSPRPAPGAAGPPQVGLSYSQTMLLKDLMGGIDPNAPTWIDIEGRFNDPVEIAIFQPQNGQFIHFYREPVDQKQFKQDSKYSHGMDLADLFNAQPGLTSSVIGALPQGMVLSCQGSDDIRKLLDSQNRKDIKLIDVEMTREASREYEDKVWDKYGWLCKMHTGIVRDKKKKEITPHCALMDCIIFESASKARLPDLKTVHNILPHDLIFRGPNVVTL
# [4] = Cytotoxicity counterscreen for inhibitors of SARS-CoV-2 cell entry (AID 1645845); further: nearly all actives have a fitted effect of over 50% in size; further: potency means the concentration at half of the fitted maximal effect
# Method in brief: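 HEK293-ACE2 cells (Expi293F stably expressing human ACE2) seeded overnight, then compound for 1 h plus 48 h at 37C. Viability as ATP content by luminescence; normalized to wells with cells and media-only wells.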
# [5] = Primary qHTS to identify inhibitors of SARS-CoV-2 cell entry (AID 1645846); conditions: activity change, negative = inhibition: at 57.1 µM (top of the series) unless noted; further: nearly all actives have a fitted effect of over 45% in size
# Method in brief: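 Inhibition of spike-mediated entry was scored in human ACE2-transfected Expi293F cells. Particles were MLV-pseudotyped with Wuhan-Hu-1 S carrying a 19-aa C-terminal deletion; signal was luciferase after two days, scaled between spike PP and fusion-protein-free PP.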
# [6] = Primary qHTS for inhibitors of SARS-S pseudo-typed particle cell entry (AID 1479145); further: nearly all actives have a fitted effect of over 45% in size
# [7] = Primary qHTS for Huh7 cytotoxicity: counterscreen for inhibitors of MERS-S pseudotyped particle cell entry (AID 1479147); conditions: outcome: dose series up to 57.1 µM unless noted
# [8] = Primary qHTS for inhibitors of MERS-S pseudo-typed particle cell entry (AID 1479149); further: nearly all actives have a fitted effect of over 60% in size
# [9] = Primary qHTS for Vero E6 cytotoxicity: counterscreen for inhibitors of SARS-S pseudo-typed particle cell entry (AID 1479150); conditions: outcome: dose series up to 57.1 µM unless noted
# [10] = Confirmatory qHTS for activators (rescue) of SARS-CoV-2 Cytopathic Effect (CPE) (AID 1508606); further: potency means the concentration at half of the fitted maximal effect; nearly all actives have a fitted effect of over 70% in size
# [11] = Confirmatory qHTS for VERO E6 Cytotoxicity Assay: Counterscreen for SARS-CoV-2 CPE Assay (AID 1508605); further: nearly all actives have a fitted effect of over 60% in size; further: potency means the concentration at half of the fitted maximal effect
# [12] = Confirmatory qHTS to identify inhibitors of SARS-CoV-2 cell entry (AID 1645844); further: potency means the concentration at half of the fitted maximal effect; nearly all actives have a fitted effect of over 45% in size
# Method in brief: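 HEK293-ACE2 cells were pretreated 1 h with compound, then infected with MLV-based pseudoparticles bearing C-terminally truncated Wuhan-Hu-1 spike for 48 h at 37C; luciferase luminescence normalized to spike PP and bald PP wells.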
# [13] = VSVG counterscreen qHTS to identify inhibitors of SARS-CoV-2 cell entry (AID 1645847); further: potency means the concentration at half of the fitted maximal effect; nearly all actives have a fitted effect of over 65% in size
# Method in brief: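 Luminescence from a luciferase reporter, normalised to bald particle and VSV-G pseudotyped particle wells, is the read-out. Cells are HEK293 expressing human ACE2, exposed to compound 1 h before a 48 h particle infection at 37 °C.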
# [14] = target: Alpha-galactosidase (Coffea arabica) (UniProt Q42656); test: Counterscreen for Glucocerebrosidase Inhibitors: qHTS Assay for Coffee Bean alpha-Galactosidase at pH 4.5 (AID 957; active means well fitted curve in the direction sought with a large enough effect; an effect the other way counts as inactive or inconclusive)
# Sequence of Alpha-galactosidase (Coffea arabica) (Q42656 whole entry, looked up): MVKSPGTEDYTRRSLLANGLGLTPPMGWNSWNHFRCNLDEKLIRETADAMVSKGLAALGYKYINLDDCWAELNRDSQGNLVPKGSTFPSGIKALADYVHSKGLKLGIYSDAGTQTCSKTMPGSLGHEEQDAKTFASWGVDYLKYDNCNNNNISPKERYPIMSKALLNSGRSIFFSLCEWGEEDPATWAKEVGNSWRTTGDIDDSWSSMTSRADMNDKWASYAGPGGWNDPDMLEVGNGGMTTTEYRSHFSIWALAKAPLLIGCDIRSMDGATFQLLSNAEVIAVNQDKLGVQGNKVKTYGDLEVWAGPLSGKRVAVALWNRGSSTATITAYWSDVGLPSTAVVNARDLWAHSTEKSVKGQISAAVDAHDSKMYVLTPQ
# Method in brief: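 Coffee bean enzyme (2 nM) with 80 uM 4-methylumbelliferyl alpha-D-galactopyranoside in 50 mM citric acid, 0.005% Tween-20, pH 4.5, 20 min at room temperature; compounds 0.7 nM–77 uM. Stopped at pH 10, fluorescence 365/440 nm; AC50 from Hill fits.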
# [15] = target: Alpha-galactosidase (Coffea arabica) (UniProt Q42656); test: Counterscreen for Glucocerebrosidase Inhibitors: qHTS Assay for Coffee Bean alpha-Galactosidase at pH 5.9 (AID 998; active means well fitted curve in the direction sought with a large enough effect; an effect the other way counts as inactive or inconclusive)
# Method in brief: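 Green coffee bean enzyme (2 nM) with 4-methylumbelliferyl alpha-D-galactopyranoside (80 uM) in 50 mM citric acid, 0.005% Tween-20, pH 5.9, 20 min at room temperature; compounds 0.7 nM–77 uM. Stopped at pH 10, fluorescence Ex365/Em440; Hill-fit AC50.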
# [16] = qHTS for Inhibitors of the Functional Ribonucleoprotein Complex (vRNP) of Lymphocytic Choriomeningitis Arenaviruses (LCMV): Viability assay - alamar blue signal for LCMV Primary Screen (AID 1347085; calls by dose curve; tested in HEK293 reporter line; further: potency means the concentration at half of the fitted maximal effect; nearly all actives have a fitted effect of over 80% in size)
smiles,measurement,setting,value
CN1N=C(N)c2cn([C@@H]3O[C@H](COP(=O)(O)O)[C@@H](O)[C@@H]3O)c3ncnc1c23,Potency,[1],inactive
same,Potency,[2],34.3 µM (active)
same,Potency,[3],inactive
C[C@]1(c2nc3c(C(N)=O)cccc3[nH]2)CCCN1,Potency,[1],inactive
same,Potency,[2],2.73 µM (active)
same,Potency,[3],inactive
same,Potency,[4],inactive
same,"activity change, negative = inhibition",[5],-3.68%
C[C@]12C=CC(=O)C=C1CC[C@@H]1[C@@H]2CC[C@]2(C)C(=O)CC[C@@H]12,Potency,[1],inactive
same,Potency,[2],inactive
same,Potency,[3],inactive
CC#CCn1c(N2CCC[C@@H](N)C2)nc2c1c(=O)n(Cc1nc(C)c3ccccc3n1)c(=O)n2C,Potency,[1],inactive
same,Potency,[2],inactive
same,Potency,[3],inactive
same,Potency,[6],inactive
same,outcome,[7],inactive
same,Potency,[8],inactive
same,outcome,[9],inactive
same,Potency,[4],inactive
same,"activity change, negative = inhibition",[5],-18.4% and -12.2%
CC(=O)O[C@@H]1/C=C/[C@](C)(O)C[C@@H](C)C/C=C/[C@H]2[C@H](O)C(C)=C(C)[C@H]3[C@H](Cc4ccccc4)NC(=O)[C@@]123,Potency,[1],inactive
same,Potency,[2],2 µM (active)
same,Potency,[3],inactive
CC(C)(N)c1ccc(-c2nc3ccccc3nc2-c2ccccc2)cc1,Potency,[1],inactive
same,Potency,[2],19.3 µM (active)
same,Potency,[3],inactive
same,Potency,[10],10 µM (active)
same,Potency,[4],inactive
same,"activity change, negative = inhibition",[5],-19.6%
COc1cc2ncn(-c3cc(OCc4ccccc4S(C)(=O)=O)c(C#N)s3)c2cc1OC,Potency,[1],inactive
same,Potency,[2],27.3 µM (active)
same,Potency,[3],inactive
same,Potency,[4],inactive
CC(C)(C)NC(=O)[C@H]1CN(Cc2cccnc2)CCN1C[C@@H](O)C[C@@H](Cc1ccccc1)C(=O)N[C@H]1c2ccccc2C[C@H]1O,Potency,[1],inactive
same,Potency,[2],inactive
same,Potency,[3],inactive
Nc1ncnc2c1ncn2[C@@H]1O[C@H](CO)C[C@@H]1O,Potency,[1],inactive
same,Potency,[2],inactive
same,Potency,[3],inactive
Cc1ccc(NC(=O)Nc2cc(C(F)(F)F)ccc2F)cc1Nc1ccc2c(c1)NC(=O)C2=Cc1ccc[nH]1,Potency,[1],30.6 µM (active)
same,Potency,[2],17.2 µM (active)
same,Potency,[3],27.3 µM (active)
C[C@@H](NCc1cc2ccccc2[nH]1)c1cccc2ccccc12,Potency,[1],inactive
same,Potency,[2],inactive
same,Potency,[3],inactive
same,Potency,[4],31.6 µM (active)
COc1ccc(-c2cc3nccn3c(Nc3ncccc3C(N)=O)n2)cc1OC,Potency,[1],inactive
same,Potency,[2],2.17 µM (active)
same,Potency,[3],inactive
same,Potency,[4],inactive
CCNC(=O)c1cc2c(-c3cc(OCCN4CCCC4)c(Cl)cc3Cl)nc(N)nc2s1,Potency,[1],4.85 µM (active)
same,Potency,[2],4.32 µM (active)
same,Potency,[3],1.37 µM (active)
CC(=O)N1CCN(c2ccc(OCc3nn(C)c(C)c3-c3cccc4c(CCCOc5cccc6ccccc56)c(C(=O)O)n(Cc5cccnc5)c34)cc2)CC1,Potency,[1],inactive
same,Potency,[2],inactive
same,Potency,[3],inactive
Cc1cccc(-c2[nH]c(C(C)(C)C)nc2-c2ccc3c(c2)OCO3)n1,Potency,[1],10.9 µM (active)
same,Potency,[2],7.69 µM (active)
same,Potency,[3],7.69 µM (active)
same,Potency,[4],17.8 µM (active)
CCCCCCCCCCCCCCCC(N)=O,"activity change, negative = inhibition",[1],1.8% [at 5.82 µM] (inactive)
same,"activity change, negative = reduced viability",[2],2.57% [at 5.82 µM] (inactive)
same,"activity change, negative = inhibition",[3],-29.4% [at 5.82 µM] (inactive)
CC(C)(C)Cn1c(N)nc2ccc(-c3[nH]c(C(C)(C)C)nc3-c3ccc(F)cc3)nc21,Potency,[1],inactive
same,Potency,[2],inactive
same,Potency,[3],inactive
same,Potency,[11],11.2 µM (active)
same,Potency,[10],1.58 µM (active)
NC(=O)c1cccc2cn(-c3ccc([C@@H]4CCCNC4)cc3)nc12,Potency,[1],inactive
same,Potency,[2],10.9 µM (active)
same,Potency,[3],inactive
same,Potency,[11],inactive
same,Potency,[10],11.2 µM (active)
same,Potency,[12],4.29 µM (active)
same,Potency,[13],2.15 µM (active)
Cc1cc(OCCCS(C)(=O)=O)cc(C)c1-c1cccc(COc2ccc3c(c2)OC[C@H]3CC(=O)O)c1,Potency,[1],inactive
same,Potency,[2],inactive
same,Potency,[3],inactive
same,Potency,[4],inactive
COCCCCC(=NOCCN)c1ccc(C(F)(F)F)cc1,outcome,[14],inactive
same,outcome,[15],inactive
same,Potency,[1],inactive
same,Potency,[2],1.93 µM (active)
same,Potency,[16],38.5 µM (active)
C=C(C)[C@@]12OC3(c4ccccc4)O[C@@H]1[C@@H]1[C@@H]4O[C@]4(CO)[C@@H](O)[C@]4(O)C(=O)C(C)=C[C@H]4[C@@]1(O3)[C@H](C)[C@H]2OC(=O)/C=C/C=C/c1ccccc1,Potency,[1],inactive
same,Potency,[2],inactive
same,Potency,[3],inactive

# Reference: PubChem BioAssay (NCATS)
